Bioassay records deposited in PubChem BioAssay by several laboratories.
The list is not random: actives were taken first. Their share in the collection is about 22%.
E-sel TNF inh: E-selectin induction blockers in HUVEC – imaging, immunofluorescence, high content, primary screen; HUVEC TNFa-induced E-selectin immunofluorescence; inhibition, % at 2 µM; hit rate 0.71% among 120,000; AID 1246, 2008;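 active means inhibition above the batch mean plus 3 SD, and confirmed as a hit on visual image review, cut at about 43% in these data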;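 further: 0% = TNF-stimulated DMSO wells and 100% = unstimulated control wells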
CYP2C19 act: human CYP2C19 activators, primary screen, biochemical, luminescence. Cytochrome P450 2C19 (Homo sapiens), P33261. activation factor at 5 µM. recombinant CYP2C19, luciferin-H EGE luminescence; stronger effect = higher value; 0 = fully inhibited enzyme, 1 = untreated enzyme. 96,000 tested, under 10 active;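 active means activation factor of at least 2 at 5 µM in the primary screen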;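 further: 0 = wells with 2.5 mM tranylcypromine and 1 = vehicle-only wells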
Target sequence (P33261 whole entry, looked up): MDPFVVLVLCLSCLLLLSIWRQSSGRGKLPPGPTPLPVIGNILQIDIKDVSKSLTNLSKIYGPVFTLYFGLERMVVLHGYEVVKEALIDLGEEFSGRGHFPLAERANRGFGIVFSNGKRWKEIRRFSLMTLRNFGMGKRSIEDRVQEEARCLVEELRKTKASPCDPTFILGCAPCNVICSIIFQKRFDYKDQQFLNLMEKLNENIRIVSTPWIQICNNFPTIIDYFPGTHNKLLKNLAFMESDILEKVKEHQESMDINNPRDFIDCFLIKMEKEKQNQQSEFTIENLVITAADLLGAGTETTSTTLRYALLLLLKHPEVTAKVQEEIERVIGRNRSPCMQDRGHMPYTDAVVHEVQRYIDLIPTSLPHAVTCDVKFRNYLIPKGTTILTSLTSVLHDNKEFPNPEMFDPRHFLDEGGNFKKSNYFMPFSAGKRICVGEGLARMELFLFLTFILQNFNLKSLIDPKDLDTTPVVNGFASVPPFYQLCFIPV
cytoskel mod: modifiers of F-actin cytoskeleton organization, primary screen, imaging, HUVEC, phalloidin staining, high-content imaging | HUVEC TNFa F-actin phalloidin imaging | inhibition, % at 2 µM | hit rate 0.18% among 91,000;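 active means inhibition above the batch mean plus 3 SD and confirmed as a hit by visual image inspection, cut at about 30% in these data, passing the limit was not always enough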
CYP2C19 inh: blockers of cytochrome P450 2C19 activity – biochemical, luminescence, ADME assay, primary screen; AID 778, 2007; CYP2C19 Supersomes, luciferin-H EGE luminescence, 30 min; P33261; inhibition, % at 5 µM; hit rate 21% among 96,000;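 active means CYP2C19 inhibition above a set limit at 5 µM in the primary screen, cut at about 50% in these data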;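 further: plate controls were negative control wells for no effect and 2.5 mM tranylcypromine positive control for full effect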
CYP2C9 act: human CYP2C9 activators, primary screen, biochemical, luminescence | Cytochrome P450 2C9 (Homo sapiens), P11712 | recombinant CYP2C9, luciferin-H conversion; stronger effect = higher value; factor 1 = untreated enzyme, 0 = blocked | activation factor at 5 µM | hit rate 1.4% among 96,000 | AID 1024, 2008;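 active means activation factor of 2 or more for CYP2C9 at a 5 µM dose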;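 further: 0 = sulfaphenazole-blocked wells and 1 = vehicle-only wells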
CYP2C9 inhib: blockers of cytochrome P450 2C9 activity – biochemical, luminescence, ADME assay, primary screen; P11712; CYP2C9 Supersomes, luciferin-H conversion; inhibition, % at 5 µM; hit rate 20% among 96,000;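 active means blocking of liver enzyme CYP2C9 beyond about 50% at 5 µM, limit read from the data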
* marks the source's active call; other numbers are inactive results; / = no result shown.

SMILES	E-sel TNF inh	CYP2C19 act	cytoskel mod	CYP2C19 inh	CYP2C9 act	CYP2C9 inhib
O=S(Cc1ccc(Cl)cc1)CC(O)COCc1ccc(Cl)cc1 (stereo not given)	/	0.9	-3.5	7.4	0.9	9.0
O=C(Nc1ccccc1C(F)(F)F)c1cc(-c2cccc(O)c2)on1	/	1	-5.7	2.5	1.6	-56.9
CCOC(=O)C1CCCN(c2c(Nc3ccc(C)c(C)c3)c(=O)c2=O)C1 (stereo not given)	-22.0	0.7	/	25.3	0.9	13.6
Cc1cc(C)cc(N2C(=O)C3C4C=CC(C4)C3C2=O)c1 (stereo not given)	7.2	0.4	1.0	62.7*	1.1	-6.5
COc1ccc(CC(=O)Nc2ccc(-c3nnc(-c4ccccc4)o3)cc2)cc1OC	-45.8	0.9	13.8	14.3	0.8	24.7
Cc1ccc(CSc2nnc(C(F)(F)F)n2Cc2ccc(F)cc2)cc1	/	0.6	-3.4	42.5	0.3	69.0*
O=c1[nH]c(-c2ccc(Cl)cc2)nc2c1cnn2-c1ccccc1	31.1	0.9	-9.6	9.7	0.8	20.1
COc1ccc(C(=O)N2CC3(C)CC2CC(C)(C)C3)cc1 (stereo not given)	6.5	0.9	-4.9	14.7	1.1	-9.3
CCC(C)NC(=O)C1=C(C)C(=O)OC12CCC(C)CC2 (stereo not given)	-27.2	0.2	/	82.3*	0.6	39.0
COc1cc(OC)cc(C(=O)N2CCN(S(C)(=O)=O)CC2)c1	17.4	0.9	-13.6	12.1	1.2	-23.1
CCOc1ccc(NS(=O)(=O)c2ccc(OC)c(NC(=O)c3ccc4c(c3)OCCO4)c2)cc1	0.9	/	/	/	/	/
COc1cc(C(=O)OCC(=O)Nc2cc(-c3cc(C)c(C)cc3C)nn2-c2ccccc2)cc(OC)c1OC	-10.7	/	/	/	/	/
COc1ccc(C2CC(c3cccs3)=NN2C(=O)CSC2=NN3CCCC(=O)N=C3S2)cc1 (stereo not given)	/	1	-4.2	3.4	0.7	25.1
CSc1nc(NCCOCCO)c2sc3nc(-c4ccco4)c4c(c3c2n1)CCC4	35.0	0.7	/	26.7	0.4	63.1*
CCN(CCCNC(=O)CN(C)S(=O)(=O)c1ccc2c(c1)CCC(=O)N2)c1cccc(C)c1	/	0.8	4.0	15.9	0.4	63.6*
COc1ccc(N2C(=O)C(F)(F)C2c2ccccc2F)cc1 (stereo not given)	-14.5	/	/	/	/	/
CCn1cnc2cc(NS(=O)(=O)c3ccc(C)cc3)ccc21	3.1	0.1	-10.7	88.7*	0.2	84.0*
O=C(CSCc1ccccc1)NC1CCSC1=O (stereo not given)	-10.0	0.6	9.5	35.2	0.8	23.8
CCOC(=O)Cc1csc(NC(=O)CSc2nnnn2-c2ccc(CC)cc2)n1	5.8	0.1	11.6	87.6*	0.2	77.1*
COc1ccc(C(=O)NC(C)c2nnc(SCc3ccc(Cl)c(Cl)c3)n2C)cc1 (stereo not given)	/	1	-10.9	0.8	0.9	11.3
Cc1cccc(C)c1OC1(c2ccccc2)OC(=O)c2ccccc21 (stereo not given)	23.4	0.2	32.3	81.5*	0.3	69.2*
CCCn1c(CN(C)Cc2ccccc2)nc2c1c(=O)n(C)c(=O)n2C	-6.5	/	8.8	/	/	/
COc1cc(CNCCSc2nnnn2C)cc(Br)c1OCc1ccccc1F	-9.6	0.3	8.9	68.5*	0.9	9.2
CCOC(=O)C1=C(CSc2nc(-c3ccncc3)ccc2C#N)OC(N)=C(C#N)C1c1ccc(OC)cc1 (stereo not given)	-2.8	0.1	9.8	91.2*	0.1	94.0*
N#Cc1nc(-c2ccc(Cl)cc2)oc1NCc1cccc2c1OCO2	-20.3	0.7	-10.8	34.5	0.1	94.1*
SMILES	E-sel TNF inh	CYP2C19 act	cytoskel mod	CYP2C19 inh	CYP2C9 act	CYP2C9 inhib
COCCn1nnnc1C(C(C)C)N1CCC(Cc2ccccc2)CC1 (stereo not given)	-9.0	0.1	5.1	90.6*	0.4	55.8*
COc1ccc(NC(=S)N2CCN(CCN=CC3=C(O)CC(c4ccccc4)CC3=O)CC2)cc1 (stereo not given)	-19.5	/	/	/	/	/
CCc1ccc(S(=O)(=O)NCCc2csc(-c3cccnc3)n2)s1	-2.4	0.1	-19.3	94.2*	0.1	89.4*
Cc1onc(-c2ccccc2Cl)c1C(=O)Nc1nnc(-c2ccc(F)cc2)s1	/	0.7	8.8	26.9	0.5	46.8
COc1ccc([C@@H]2Sc3cc(OC)ccc3N(CCN(C(C)C)C(C)C)C(=O)[C@H]2OC(C)=O)cc1	-42.9	/	-5.0	/	/	/
Cc1c(NC(=O)C(C)Sc2nnc(-c3ccccc3)o2)c(=O)n(-c2ccccc2)n1C (stereo not given)	-7.9	0.3	-0.6	70.2*	1.1	-11.4
Cc1nnc(SCCn2c(N3CCN(Cc4ccccc4)CC3)nc3c2c(=O)[nH]c(=O)n3C)s1	/	0.3	-12.6	71.1*	0.4	59.2*
